BAZ2B inh: inhibitors of human BAZ2B bromodomain; Q9UIF8; AlphaScreen BAZ2B-H3K14Ac peptide displacement; Potency, µM (series often up to 114 µM), without a hit: at the top dose activity change, negative = inhibition, hits mostly inhibitors; 4.4% of 360,000 active; AID 504333; note: % is set by controls: 0 for no effect and ±100 for the full control effect; nearly all actives have a fitted effect of over 60% in size
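AlphaScreen displacement of biotin-H3(5-23)K14Ac peptide (50 nM final) from BAZ2B (50 nM final) in PBS pH 7.4, 0.01% Tween-20; complex preformed 30 min RT, then compounds (top 110 uM) 30 min RT, beads 20 min dark.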
Sfp PPTase inh: Sfp phosphopantetheinyl transferase inhibition. 3.5% of 310,000 active. Q9F4F7. Biochemical Sfp PPTase activity, qHTS. Potency, µM, for the others: largest response in the series, negative = inhibition, hits mostly inhibitors;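 note: the enzyme is Sfp with the accession as filed and its product quenches rhodamine fluorescence; 0% = enzyme reaction without inhibitor and -100% = no enzyme wells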
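Compounds were incubated with enzyme (final 15 nM) for 15 min at room temperature before substrate addition started the reaction. Fluorescence at 525 nm excitation, 598 nm emission was recorded immediately and after 30 minutes.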
HP1b binding inh: blocks HP1-beta chromodomain binding to methylated histone tails; AlphaScreen HP1-beta / biotin-H3K9me3 peptide binding; 0.56% of 390,000 active; P83916; Potency, µM (series often up to 114 µM), for inactives: top-dose activity change, negative = inhibition, actives largely listed as inhibitors; note: nearly all actives have a fitted effect of over 70% in size
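HP1-beta protein (50 nM final) preincubated 30 min at room temperature with biotinylated H3(1-18)K9me3 peptide (50 nM) in PBS pH 7.4, 0.01% Tween-20, then compound added for 30 min. AlphaScreen streptavidin donor/nickel chelate acceptor beads (10 ug/mL final), 30 min dark, luminescence read.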
JMJD2A Tudor inh: JMJD2A Tudor domain (human) inhibition; AlphaScreen JMJD2A-Tudor / H3K4me3 peptide binding; 4.4% of 390,000 active; O75164; Potency, µM (titrated, usually from 114 µM), inactives show at the top dose activity change, negative = inhibition, most hits filed as inhibitors; AID 504339; note: % is set by controls: 0 for no effect and ±100 for the full control effect; nearly all actives have a fitted effect of over 50% in size
12-LOX inh: ALOX12 (human) lipoxygenase inhibition | P18054 | purified 12hLO, xylenol orange hydroperoxide absorbance | Potency, µM (top dose mostly 108 µM), inactives show at the highest dose activity change, negative = inhibition, hits mostly inhibitors | 1.1% of 580,000 active | AID 1671190; note: % is set by controls: 0 for no effect and ±100 for the full control effect
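Hydroperoxide product was detected by ferrous iron/xylenol orange as the 573 to 405 nm absorbance ratio. Arachidonic acid at 40 uM (final) was turned over for 30 min at room temperature by 150 nM human 12hLO, pH 7.0 Hepes buffer, after 15 min compound preincubation.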
G9a block: inhibitors of human histone lysine methyltransferase G9a; Q96KQ7; G9a H3K9 monomethylation, AlphaScreen, 2 h; Potency, µM (titrated, usually from 102 µM), without a hit: top-dose activity, negative = inhibition, hits mostly inhibitors; 8.8% of 350,000 active; note: % is set by controls: 0 for no effect and ±100 for the full control effect; nearly all actives have a fitted effect of over 75% in size
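AlphaScreen detection with an anti-monomethyl H3K9 antibody quantified product after a 2 h room-temperature reaction containing 500 nM biotinylated H3K9 peptide, 20 µM SAM and 20 nM enzyme, which had been preincubated 15 min with compound.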
Active calls of the source: *; ! = not confirmed by another sample; [ ] = dose if it differs, or a comment. A selection: hits, their analogues and other compounds. The true share with any hit is near 8.7%. Calls come from the whole dose curve; as a rule, active = well fitted curve in the direction sought with a large enough effect; inconclusive = small, poorly fitted or top-dose-only effect, or another doubt; inactive = no such curve, though single readings can be large; an effect the other way counts as inactive or inconclusive. Potency is the fitted concentration of half-maximal effect.

What do the screens show for `Cc1ccc(-c2cc(C(=O)Nc3cccc(C)n3)c3ccccc3n2)cc1`?
12-LOX inh: -58%

How did O=C1C(c2ccccc2)=S=C2C=Cc3ccccc3N12 do in these assays?
12-LOX inh: 22µM*

How did O=[N+]([O-])c1ccc(Oc2ccc(S(=O)(=O)Nc3ccccc3)cc2)cc1 do in these assays?
BAZ2B inh: -30%; Sfp PPTase inh: 6%; HP1b binding inh: 13%; JMJD2A Tudor inh: -26%; G9a block: inconclusive

Results for COc1ccc(NS(=O)(=O)c2ccc(OC)c(OC)c2)cc1OC ?
BAZ2B inh: 0%; Sfp PPTase inh: -3%; HP1b binding inh: 18%; JMJD2A Tudor inh: -19%; 12-LOX inh: 0%; G9a block: 17%[59 µM]

What do the screens show for `COc1cc2c(cc1NC(=O)c1ccc(C)c([N+](=O)[O-])c1)oc1ccccc12`?
BAZ2B inh: -2%; Sfp PPTase inh: 19%; HP1b binding inh: -5%; JMJD2A Tudor inh: -5%; 12-LOX inh: -21%; G9a block: -2%[59 µM]

What do the screens show for `N#C/C(=C\C1CC=CCC1)C(=O)NCc1ccccc1` (stereo unspecified)?
12-LOX inh: -88%

How did O=C(NC(=S)Nc1ccc(N2CCOCC2)c(Cl)c1)c1cncc(Br)c1 do in these assays?
BAZ2B inh: inconclusive; Sfp PPTase inh: inconclusive; HP1b binding inh: inconclusive; JMJD2A Tudor inh: inconclusive; 12-LOX inh: inconclusive; G9a block: -10%[59 µM]

Results for O=C(Cn1nnc2sc(-c3ccccc3)cc2c1=O)Nc1ccccc1 ?
12-LOX inh: -19%

How did Cc1c(F)cc(C(N)=O)cc1NS(=O)(=O)c1ccc(C(F)(F)F)cc1 do in these assays?
12-LOX inh: -1%

Results for N#CC1=C(N)SC(N)=C(C#N)C1c1ccnc2ccccc12 ?
BAZ2B inh: inconclusive; Sfp PPTase inh: 16µM*; HP1b binding inh: 18%; JMJD2A Tudor inh: 56µM*; 12-LOX inh: 4.5µM*; G9a block: 2.5µM*

Results for COc1ccc(C(=O)CCN2CCc3cc(OC)c(OC)cc3C2)cc1 ?
BAZ2B inh: -24%; Sfp PPTase inh: -10%; HP1b binding inh: 25%; JMJD2A Tudor inh: -16%; 12-LOX inh: 31%; G9a block: 13µM*

How did C=CCOc1cccc(C2/C(=C(/O)c3ccc(Cl)cc3)C(=O)C(=O)N2CCN2CCOCC2)c1 (stereo unspecified) do in these assays?
BAZ2B inh: -7%; Sfp PPTase inh: 18%; HP1b binding inh: inconclusive; JMJD2A Tudor inh: -24%[57.1 µM]; 12-LOX inh: -27%; G9a block: 18µM*

How did COCCNc1oc(-c2ccc(S(=O)(=O)N3CCCCCC3)cc2)nc1C#N do in these assays?
12-LOX inh: -2%

Results for Cc1cc(NS(=O)(=O)c2ccc(NC(=S)NC(=O)c3ccc(Cl)cc3Cl)cc2)no1 ?
BAZ2B inh: -30%; Sfp PPTase inh: 11%; HP1b binding inh: 0%; JMJD2A Tudor inh: -19%; 12-LOX inh: 32µM*; G9a block: -35%[59 µM]

How did O=C1CCCCCCCCCCCCCCO1 do in these assays?
12-LOX inh: 3%[176 µM]

What do the screens show for `CC1=C(C#N)c2nc(N)c(C#N)c(C)c2/C1=C\c1ccc(-c2ccccc2C(=O)O)o1`?
BAZ2B inh: 13µM*; Sfp PPTase inh: inconclusive; HP1b binding inh: 45µM*; JMJD2A Tudor inh: 35µM*; 12-LOX inh: inconclusive; G9a block: 7.9µM*

Results for O=C(C1=Cc2cc(Cl)ccc2OC1)N1CCN(S(=O)(=O)c2cc(F)ccc2F)CC1 ?
12-LOX inh: 40µM*

Results for CCCOC(=O)c1c(N)sc2c1CCC2 ?
BAZ2B inh: inconclusive; Sfp PPTase inh: 50µM*; HP1b binding inh: inconclusive; JMJD2A Tudor inh: inconclusive; 12-LOX inh: -5%; G9a block: 50µM*

How did C[S+](=O)([O-])N1Cc2ccccc2CC2(CCN(CC3CCNCC3)CC2)C1 do in these assays?
12-LOX inh: 2%[6.33 µM]

Results for O=C1C(Cl)=C(NS(=O)(=O)c2ccc([N+](=O)[O-])cc2)C(=O)c2ccccc21 ?
BAZ2B inh: 45µM*; Sfp PPTase inh: -18%; HP1b binding inh: inconclusive; JMJD2A Tudor inh: inconclusive; 12-LOX inh: inconclusive; G9a block: -154%[59 µM]

How did CC1CNCCN1S(=O)(=O)c1cccc2cnccc12 (stereo unspecified) do in these assays?
BAZ2B inh: inconclusive; Sfp PPTase inh: 26%; HP1b binding inh: 33%; JMJD2A Tudor inh: -28%; 12-LOX inh: inconclusive; G9a block: 11µM*!

What do the screens show for `COCCN1C[C@H]2CN(Cc3ccccc3)CCN2C1=O`?
12-LOX inh: 21%[176 µM]

Results for O=C(CN1CCN(c2ccc(O)cc2)CC1)Nc1ccc(S(=O)(=O)N2CCCC2)cc1 ?
HP1b binding inh: inconclusive; JMJD2A Tudor inh: 50µM*; 12-LOX inh: inconclusive

Results for Cc1ccccc1S(=O)(=O)N1C(c2ccc(Cl)c(Cl)c2)CC=C(C(=O)O)C1c1cccc(Br)c1 (stereo unspecified) ?
12-LOX inh: 50µM*

Results for COc1ccc(OCCn2cncn2)cc1 ?
BAZ2B inh: 56µM*; Sfp PPTase inh: -3%; HP1b binding inh: -13%; JMJD2A Tudor inh: 7.9µM*; 12-LOX inh: -6%; G9a block: 22µM*

Results for Cc1ccc(/C=N/N2CCN(C3c4ccccc4-c4ccccc43)CC2)s1 ?
BAZ2B inh: -11%; Sfp PPTase inh: 17%; HP1b binding inh: -9%; JMJD2A Tudor inh: -34%; 12-LOX inh: -9%; G9a block: 79µM*

How did COC(=O)c1ccccc1NC(=O)CNc1cc(Cl)ccc1N1CCOCC1 do in these assays?
BAZ2B inh: -5%; Sfp PPTase inh: inconclusive; HP1b binding inh: -2%; JMJD2A Tudor inh: -25%; 12-LOX inh: -21%; G9a block: 45µM*

What do the screens show for `CCc1nc(-c2c3n(c(=O)n(CC(=O)Nc4ccccc4C)c2=O)CCCCC3)no1`?
12-LOX inh: 28%

Results for Cc1ccccc1NC(=O)C(C#N)=C1CCCC1 ?
12-LOX inh: 3%

From PubChem
